Assay outcomes deposited in PubChem BioAssay by National Center for Advancing Translational Sciences (NCATS).
Shown are actives, neighbours in structure and some others; about 8.8% of the full set was active somewhere.
HPGD inh = blocks human HPGD enzyme activity. purified HPGD, NADH fluorescence kinetic, PGE2 substrate. P15428. actives 4.3% (n = 150,000). AID 894. Potency, µM, for inactives: at the top dose activity change, negative = inhibition, most hits filed as inhibitors; also: % is scaled to controls: 0 for no effect and ±100 for the full control effect
Target sequence (P15428 whole entry, looked up): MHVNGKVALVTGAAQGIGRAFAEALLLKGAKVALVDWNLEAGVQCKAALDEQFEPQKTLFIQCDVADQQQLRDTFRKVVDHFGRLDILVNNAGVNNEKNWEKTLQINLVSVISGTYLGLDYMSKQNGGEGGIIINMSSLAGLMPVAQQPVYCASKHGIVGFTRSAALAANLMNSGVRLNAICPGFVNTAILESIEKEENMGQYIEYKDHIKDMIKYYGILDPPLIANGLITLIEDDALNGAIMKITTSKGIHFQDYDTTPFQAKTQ
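20 nM HPGD preincubated 15 min at room temperature with compound in 50 mM Tris-HCl pH 8, 0.01% Tween 20. Started with 1 mM NAD+ and 30 uM prostaglandin E2; NADH fluorescence (360/450 nm) read 5 times over 30-s intervals, last minus first.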
HTT ATP protect = Huntington cell model cytoprotection by ATP luminescence; PC12 HTT-Q103 induced, cytoprotection, ATP luminescence, 40 h; Potency, µM (top dose mostly 56.4 µM), for inactives: cytoprotection (ATP increase), actives largely listed as activators; actives 0.14% (n = 230,000); AID 1471; active = well fitted curve in the direction sought with a large enough effect; inconclusive = small, poorly fitted or top-dose-only effect, or another doubt; inactive = no such curve, though single readings can be large; an effect the other way counts as inactive or inconclusive; also: % of control where 0% means no effect; nearly all actives have a fitted effect of over 45% in size
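PC12 cells with ecdysone-inducible HTT exon 1 Q103-GFP, induced with 100 nM tebufenozide and co-treated with library compounds in a dose series (1536-well, 1500 cells/well). Cytoprotection read as ATP content by ATPlite luminescence.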
Lamin A splicing = modulators of lamin A splicing | HeLa LMNA splicing GFP/RFP minigene ratio, 48 h | Potency, µM (highest dose often 46.1 µM), inactives show at the highest dose ratio change, negative = inhibition, hits mostly inhibitors | actives 0.01% (n = 200,000); active = well fitted inhibition curve with a large enough effect in the signal ratio, with a control signal flat, not every such curve was filed as active; inconclusive = small, poorly fitted or top-dose-only effect, or effect the other way, or a change in a side signal; the % refers to the signal ratio; also: % is scaled to controls: 0 for no effect and ±100 for the full control effect
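S3 HeLa stable clones carrying a lamin A-EGFP splicing minigene plus DsRed2 were seeded at 600 cells/well in Opti-MEM with 2% FBS, pin-dosed and incubated 48 h at 37°C. Acumen cytometry (488 nm) gave the GFP/RFP total-intensity ratio.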
ALDH1A1 block = ALDH1A1 (human) enzyme inhibition. actives 7.3% (n = 220,000). P00352. Potency, µM (top dose mostly 75.3 µM), for inactives: top-dose activity, negative = inhibition, actives largely listed as inhibitors. Purified ALDH1A1, NADH fluorescence, propionaldehyde substrate;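 also: plate controls were no enzyme wells and a reference inhibitor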
Target sequence (P00352 whole entry, looked up): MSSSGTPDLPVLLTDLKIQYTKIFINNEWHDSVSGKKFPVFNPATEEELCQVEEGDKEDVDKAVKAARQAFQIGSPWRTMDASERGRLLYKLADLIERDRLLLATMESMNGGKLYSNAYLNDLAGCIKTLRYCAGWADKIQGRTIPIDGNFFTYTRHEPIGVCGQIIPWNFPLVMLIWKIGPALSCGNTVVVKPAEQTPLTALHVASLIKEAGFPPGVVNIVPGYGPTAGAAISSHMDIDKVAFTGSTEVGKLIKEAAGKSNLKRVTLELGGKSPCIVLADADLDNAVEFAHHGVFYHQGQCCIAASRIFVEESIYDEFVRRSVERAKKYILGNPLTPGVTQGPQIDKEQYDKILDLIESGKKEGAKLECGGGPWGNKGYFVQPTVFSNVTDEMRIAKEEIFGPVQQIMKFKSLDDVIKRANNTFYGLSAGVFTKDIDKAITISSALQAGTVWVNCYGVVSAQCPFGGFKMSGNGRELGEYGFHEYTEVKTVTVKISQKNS
HttQ103 aggreg = mutant huntingtin aggregation inhibition | PC12 HttQ103-GFP aggregates, Acumen cytometry, 40 h | Potency, µM (highest dose often 46.1 µM), for inactives: top-dose activity change, negative = inhibition, hits mostly inhibitors | actives 1.1% (n = 220,000) | AID 1688; active = well fitted curve in the direction sought with a large enough effect; inconclusive = small, poorly fitted or top-dose-only effect, or another doubt; inactive = no such curve, though single readings can be large; an effect the other way counts as inactive or inconclusive; also: % is scaled to controls: 0 for no effect and ±100 for the full control effect; nearly all actives have a fitted effect of over 60% in size
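Multiplexed with ATP-based cell death, this channel scores GFP aggregates in PC12 cells expressing inducible HTTex1-Q103-GFP. Induction used 100 nM tebufenozide; compounds were tested in concentration series.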
Starred values were filed as active, the others as inactive; u = inconclusive; x = not tested or not shown; [ ] = remark or other dose. Unless noted, calls follow the shape of the dose curve; as a rule, active = well fitted inhibition curve with a large enough effect (not every such curve was filed as active); inconclusive = small, poorly fitted or top-dose-only effect, or another doubt; inactive = no such curve, though single readings can be large or run the other way. Potency is read from the fitted curve at half-maximal effect.

SMILES	HPGD inh	HTT ATP protect	Lamin A splicing	ALDH1A1 block	HttQ103 aggreg
CCN1C(=O)[C@H]2[C@H]3[C@H](O)[C@H](O)C/C(=N/O[C@@H]4O[C@H](COC(C)=O)[C@@H](OC(C)=O)[C@H](OC(C)=O)[C@H]4OC(C)=O)[C@@H]3CC[C@@H]2C1=O	x	u	x	-2.1%[13.5 µM]	x
Cc1ccccc1-c1nc(CNC(=O)Nc2ccccc2)c(C)o1	x	x	-3.8%[46 µM]	x	x
Cc1ccc(S(=O)(=O)NC(CC(=O)N2CCOCC2)c2ccco2)cc1 (stereo unspecified)	-9.8%	-4.7%[10 µM]	u	12.6µM*	4.8%
COc1ccc(C(=O)N2CCCC(c3nc(-c4cc(OC)c(OC)c(OC)c4)no3)C2)cc1 (stereo unspecified)	25.1µM*	-11.4%[10 µM]	0.2%	11.1%	10.8%
NS(=O)(=O)c1ccc(NC(=O)COC(=O)c2cnc(Cl)c(Cl)c2)cc1	x	-2.1%[10 µM]	x	20µM*	0.3%[9.22 µM]
CCOC(=O)CC1=C(C(=O)OCC)C(c2cccs2)C(C#N)=C(N)O1 (stereo unspecified)	-5.4%	6.5%	2.3%	-8.1%	3.1%
CCCN1C(=O)c2cc(C(=O)Nc3ccc(OC)cc3OC)ccc2C1Nc1ccc(OC)cc1OC (stereo unspecified)	x	-46.0%	x	25.1µM*	1.6%
O=S(=O)(c1cnc(Cl)c(Br)c1)N1CCc2ccccc21	x	-1.7%[10 µM]	x	2.82µM*	-3.8%[9.22 µM]
O=C(Cc1cccs1)NCCSc1c(-c2ccc(Cl)cc2)[nH]c2ccccc12	u	x	u	u	22.4µM*
Cc1ccc(N2CCN(C(=O)c3ccccc3Br)CC2)c(C)c1	25.1µM*	18.2%[10 µM]	u	u	u
COc1cc2c(cc1OC)CN(C(=O)CSc1nc(C)cc(C)c1C#N)CC2	-22.7%	-27.3%[10 µM]	0.9%	u	0.8%
O=C(CCNC(=O)c1ccccc1Cl)Nc1ccc(Cl)c(C(F)(F)F)c1	22.4µM*	0.1%[10 µM]	-2.9%	6.1%	2.0%
O=C(CCCOc1ccccc1)Nc1ccc(S(=O)(=O)Nc2ccccn2)cc1	x	-23.7%	u	u	0.4%
CCn1c(=O)cc(OCC(=O)NCc2ccc(C)o2)c2ccccc21	u	-9.8%[10 µM]	-11.8%	22.4µM*	u
N#Cc1cnn(-c2nc(SCc3ccccc3)nc3sc4c(c23)CCCC4)c1N	-24.3%	-46.1%	19.4%	8.91µM*	-4.6%
C=CSc1sc(Cl)c(N2CCOCC2)c1[N+](=O)[O-]	x	-180.7%	x	u	3.5%[9.22 µM]
Cc1ccccc1NC(=O)c1cc(C(=O)c2cc(Cl)ccc2O)cn(-c2ccccc2C)c1=O	10µM*	34.2%[10 µM]	u	-2.6%	15.8µM*
COc1ccc(CN2CCN(Cc3ccon3)CC2CCO)c(C)c1C (stereo unspecified)	x	3.6%[10 µM]	x	x	6.2%[9.22 µM]
COc1ccc(N2CSC3=C(C#N)C(c4cccs4)CC(=O)N3C2)cc1 (stereo unspecified)	7.08µM*	-13.6%	4.8%	2µM*	31.0%
COc1ccc(-n2c(COc3ccccc3)nnc2SCC(N)=O)cc1	0.9%	-11.3%	u	0.4%	-1.6%
CCOc1ccc(CC(=O)C2=C(N3CCOCC3)CC(C)(C)CC2=O)cc1OCC	x	-7.4%	12.6%[46 µM]	39.8µM*	3.4%
Cc1ccccc1CSc1nc2c(c(=O)[nH]1)CCC2	3.55µM*	-18.8%	u	9.1%	5.4%
COC(=O)[C@H](CCSC)NC(=O)C/C=C\[C@@H](C)CO	x	-42.3%[10 µM]	x	6.1%[13.5 µM]	x
CCC(=O)N1c2ccccc2CC1C(=O)NCCc1ccc(Cl)cc1 (stereo unspecified)	x	x	-7.5%[46 µM]	x	x
O=C(COC(=O)c1ccc(CO)cc1)Nc1ccc(OC(F)F)cc1	x	-3.6%[10 µM]	-16.5%[46 µM]	5.6%	13.4%
SMILES	HPGD inh	HTT ATP protect	Lamin A splicing	ALDH1A1 block	HttQ103 aggreg
Cc1cccc2c1Oc1ccccc1[C@@H]2NC(=O)c1ccc([N+](=O)[O-])cc1	-4.1%	-3.8%[10 µM]	x	5.5%[13.5 µM]	x
C/C(CC1CC2=C(CC1(C)C)C(C)(C)CCC2)=N\NC(N)=S (stereo unspecified)	u	-83.8%	u	12.6µM*	-45.2%
COCCNC(=S)Nc1ccc([N+](=O)[O-])cc1C	x	-26.0%	x	u	u
Cc1ccc(Nc2nc(C)cc(C)n2)c(C(=O)O)c1	x	x	11.3%[46 µM]	x	x
O=C(NC1CCCCC1)C(c1cccnc1)N(C(=O)c1ccc(Cl)nc1)C1CCCCC1 (stereo unspecified)	x	-18.8%	-8.1%[46 µM]	8.3%	1.9%
N#Cc1cccc(-c2cc(NCc3cccs3)ncn2)c1	u	-14.3%	u	u	x
O=C(Cn1nnc(-c2ccccc2)n1)N/N=C/c1cc([N+](=O)[O-])c(Cl)cc1Cl	-0.5%	-4.5%[10 µM]	-6.0%	16.6%	-5.8%
COc1ccc(NS(=O)(=O)c2ccc(N3CCCC3)c(NC(=S)Nc3cccc(C)c3C)c2)cc1	12.6µM*	11.9%[10 µM]	u	8.91µM*	13.2%
CCN1CCN(Cc2c(O)ccc3c(C)c(-c4ccccc4)c(=O)oc23)CC1	x	x	0.3%[46 µM]	x	x
N#C/C(=C(/O)COc1ccc(Br)cc1)c1nnc2n1CCCCC2	x	14.2%[10 µM]	-25.9%[46 µM]	-5.2%	13.8%
COc1ccc(-c2c(-c3ccc(OCC(=O)NN)cc3O)n[nH]c2C(F)(F)F)cc1	-10.8%	-9.4%[10 µM]	-0.2%	12.6µM*	19.0%
CCOC(=O)C1CCN(C(=O)CS(=O)Cc2nc(-c3ccc(C)cc3)oc2C)CC1 (stereo unspecified)	-15.0%	-0.5%	-13.2%	25.1µM*	7.8%
CCCCCCCn1ccc(O)c(CC(=O)OC)c1=O	x	-4.1%[10 µM]	-0.7%[46 µM]	8.8%	19.6%
Fc1ccc(/C=N/n2c(-c3cccs3)n[nH]c2=S)cc1	3.98µM*	-8.7%[10 µM]	8.0%	14.1µM*	u
CC1Cc2cc(/C(O)=C3/C(=O)C(=O)N(CCN4CCOCC4)C3c3cccc(Cl)c3)ccc2O1 (stereo unspecified)	28.2µM*	-18.3%[0.074 µM]	0.4%	11.2µM*	30.0%
Cc1ccc(Oc2ccc(OCC(=O)NC(CC(C)C)C(=O)O)cc2)cc1 (stereo unspecified)	x	4.5%[10 µM]	-13.1%[46 µM]	6.31µM*	-4.7%[9.22 µM]
CN1CSC2=C(C#N)C(c3cccc(OCc4ccccc4)c3)CC(=O)N2C1 (stereo unspecified)	14.1µM*	-13.8%	u	7.94µM*	11.2%
CC(C)NC(=O)c1onc(CSc2ccc(C(C)C)cc2)c1C(=O)O	22.4µM*	-22.1%	u	u	u
Cc1cc(C2C(C#N)=C(N)Oc3n[nH]c(C)c32)c(C)s1 (stereo unspecified)	-21.9%	10.3%	-6.1%	-7.5%	u
COc1ccc(OC)c(N/C(C)=C/C(=O)c2ccc(Br)cc2)c1	x	u	u	-12.0%	u
CCOC(CNC(=O)c1ccc2nc(N3CCC(C)CC3)sc2c1)OCC	-10.4%	-13.7%	-19.0%	14.1µM*	-10.7%
CC(NC(=O)COc1ccccc1F)C1CC2CCC1C2 (stereo unspecified)	x	-10.2%	14.2%[9.22 µM]	-9.8%	17.7%
COc1nc(N(c2ccccc2)c2ccccc2)nc(-n2ccnc2)n1	-13.2%	-47.6%	u	1.41µM*	u
COc1cccc(C(=O)Oc2ccccc2/C=C\C(=O)c2cc3ccccc3o2)c1	-29.8%	15.8%[10 µM]	u	-9.8%	5.0%
